Assay results taken from PubChem BioAssay AID1117358 (Southern Research Institute, 2015).
Among all 2,300 compounds or so, about 160 (7%) were called active. The rule behind the calls is not given here. A selection follows. Measured potencies and affinities stand elsewhere.

experiment: Vero cell cytotoxicity, dose response, cytotoxicity control for Vif-APOBEC3G degradation inhibitor project, Vero cells (AID 1117358); conditions: CellTiter-Glo ATP luminescence, 72 h; series mostly up to 40 µM

Structure (SMILES)	outcome
Cc1cccc(CCNC(=O)CCc2nc(-c3ccccc3F)no2)c1	inactive
O=C(N/N=C/C=C\c1ccco1)c1cccnc1	inactive
Cc1cc(C)nc(N(C#N)CN2C(=O)c3ccccc3S2(=O)=O)n1	inactive
COC(=O)CSc1nnc(CNC(=O)c2cccs2)n1-c1cc(OC)ccc1OC	inactive
COc1ccc(OC)c(-c2cc(C(=O)NCc3cccs3)no2)c1	inactive
c1ccc2c(c1)ccc1nnc(SCc3ccc4c(c3)OCO4)n12	inactive
CCOC(=O)NC1(NC2CCCCC2)Oc2ccccc2O1	inactive
CC(C)(C)NC(=O)C1N(c2cccnc2)C(=O)C2C(C(=O)Nc3ccccc3F)C3(C)C=CC21O3 (centres undefined)	inactive
O=S(=O)(c1ccc(Cl)s1)N1CCN(Cc2ccccc2)CC1	inactive
O=C(CN1CCN(S(=O)(=O)c2ccc(Cl)cc2)CC1)Nc1ccc2c(c1)OCCO2	inactive
CCC(C)(C)C1CCc2c(sc(NC(=O)c3ccoc3C)c2C(N)=O)C1 (centres undefined)	inactive
O=C(CSc1nnc(-c2cccnc2)n1Cc1ccco1)c1ccc(Br)cc1	inactive
Cc1c(C(=O)Nc2ccc(Cl)cc2)c2ccccn2c1CCc1ccncc1	inactive
O=C(O)CCC(=O)NNC(=O)CCC(=O)NCc1ccccc1	inactive
C/C(=C/C(=O)NCc1ccccc1)C(=O)O	inactive
Cc1cc(F)ccc1S(=O)(=O)Nc1ccccc1C(=O)Nc1ccc2[nH]c(=O)[nH]c2c1	inactive
COC(=O)c1ccccc1NC(=O)C1CCCC1	inactive
Cc1ccc(Cc2cnc(NC(=O)/C(C#N)=C/c3ccc(-c4ccc([N+](=O)[O-])cc4)o3)s2)cc1	inactive
COc1ccc(NC(=O)/C(C#N)=C\c2cc(C)n(-c3ccc(Oc4ccc([N+](=O)[O-])cn4)cc3)c2C)cc1	inactive
O=C(NCc1ccc(F)cc1)c1c(O)c2cccc3c2n(c1=O)CCC3	inactive
CCSC1=C(C#N)C(c2cccs2)C(C(=O)OC)=C(C)N1 (centres undefined)	inactive
CCOC(=O)c1c(O)c2ccccc2n(-c2ccccc2)c1=O	inactive
CCn1c(=O)c(C(=O)NCc2ccccn2)c(O)c2ccccc21	inactive
Cc1ccc2cc3c(NC(=O)c4cccnc4)nn(C)c3nc2c1	inactive
CN(C)C(CNC(=O)c1cccnc1Sc1ccccc1)c1ccco1 (centres undefined)	inactive
O=C(c1cnn2c(C(F)F)cc(C3CC3)nc12)N1CCc2ccccc2C1	inactive
O=C(NC1CCCC1)c1ccc(CNc2c(N3CCOCC3)c(=O)c2=O)cc1	inactive
Cc1cc(C(=O)CN2C(=O)c3ccccc3S2(=O)=O)c(C)n1CC1CCCO1 (centres undefined)	inactive
CN(C)[C@H]1N(C(=O)c2ccc(Br)cc2)N=C2c3ccccc3S(=O)(=O)N21	inactive
